Laboratory results: PubChem BioAssay (NCI)
This is part of a sample that, as a whole, favours compounds with a hit. Of some 79,000 tested, about 15% had one in any assay. Active and inactive are the calls of the source. Rule as the data show it: active = growth inhibition above about 70%; inactive = the rest.

Key:
[1] = NCI Yeast Anticancer Drug Screen. Data for the rad52 strain (AID 147);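 also: 0% = growth of vehicle-treated control cultures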; details: S. cerevisiae rad52 mutant growth inhibition, active compounds read high
How it was run: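 Genetically altered yeast (DNA damage repair defect) treated with compound; inhibition calculated relative to vehicle.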

[2] = NCI Yeast Anticancer Drug Screen. Data for the wt1 strain (AID 149);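 also: 0% = growth of vehicle-treated wt1 cultures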; details: S. cerevisiae wt1 strain (SPY 50644) growth inhibition, active compounds read high
How it was run: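 wt1 yeast, compound-treated; % growth inhibition vs vehicle control.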

[3] = NCI Yeast Anticancer Drug Screen. Data for the rad50EPP+ strain (AID 151);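 also: 0% = growth of vehicle-treated control cultures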; details: S. cerevisiae rad50 mutant strain, active compounds read high
How it was run: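 Strain rad50EPP+; compound exposure; % growth inhibition vs vehicle.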

[4] = NCI Yeast Anticancer Drug Screen. Data for the mgt1 strain (AID 153); details: S. cerevisiae mgt1 mutant growth inhibition, active compounds read high
How it was run: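 Read-out: yeast growth inhibition vs vehicle control. Strain mgt1, drawn from a panel altered in DNA damage repair or cell cycle control.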

[5] = NCI Yeast Anticancer Drug Screen. Data for the rad50 strain (AID 155);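 also: 0% = growth of vehicle-only cultures of the same strain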; details: S. cerevisiae rad50 strain growth inhibition, active compounds read high
How it was run: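 Genetically altered yeast (DNA repair pathway); compound treatment; growth inhibition vs vehicle ctrl.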

[6] = NCI Yeast Anticancer Drug Screen. Data for the mec2-1 strain (AID 157); details: S. cerevisiae mec2-1 strain, active compounds read high
How it was run: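 Cells of the genetically defined mec2-1 yeast strain are incubated with test compound. Inhibition of growth is calculated against vehicle-treated controls.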

[7] = NCI Yeast Anticancer Drug Screen. Data for the rad14 strain (AID 159);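 also: 0% = growth of vehicle-treated control cultures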; details: S. cerevisiae rad14 strain growth inhibition, active compounds read high
How it was run: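 Test compounds were applied to a repair-deficient yeast strain. Its growth was then compared with that of cultures given vehicle alone, and inhibition was expressed relative to those controls.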

[8] = NCI Yeast Anticancer Drug Screen. Data for the CLN2oe strain (AID 163);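 also: 0% = growth of vehicle-only control cultures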; details: S. cerevisiae CLN2oe strain, active compounds read high
How it was run: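 Strain altered in cell-cycle control, incubated with compound; growth compared to solvent-treated controls.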

[9] = NCI Yeast Anticancer Drug Screen. Data for the cln2 rad14 strain (AID 165);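 also: 0% = growth equal to vehicle treated cultures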; details: S. cerevisiae cln2 rad14 strain, active compounds read high
How it was run: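 The screen exposed genetically defined yeast (cln2 rad14) to test compounds and scored growth inhibition relative to vehicle-treated controls.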

[10] = NCI Yeast Anticancer Drug Screen. Data for the bub3 strain (AID 167); details: S. cerevisiae bub3 mutant strain, active compounds read high
How it was run: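 Yeast carrying a defined mutation is treated with each compound, and growth is compared with that of vehicle-exposed cells to give inhibition.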

[11] = NCI Yeast Anticancer Drug Screen. Data for the wt2 strain (AID 169);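 also: 0% = growth of vehicle-treated yeast cultures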; details: S. cerevisiae wt2 strain growth inhibition, active compounds read high
How it was run: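 Steps: yeast strain treated with compound; growth recorded; inhibition calculated relative to cultures given vehicle alone.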

[12] = NCI Yeast Anticancer Drug Screen. Data for the mlh1 strain (AID 171);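 also: 0% = growth of vehicle-treated control cultures of the same strain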; details: S. cerevisiae mlh1 strain growth inhibition, active compounds read high
How it was run: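 Yeast screen: mutant strain plus compound, growth scored against vehicle control wells.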

[13] = NCI Yeast Anticancer Drug Screen. Data for the sgs1 strain (AID 173);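 also: 0% = growth of vehicle-only control cultures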; details: S. cerevisiae sgs1 mutant, active compounds read high
How it was run: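 Inhibition of yeast growth served as the measure. The mutant strain was treated with each compound, and growth was normalised to cultures receiving vehicle alone.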

[14] = NCI Yeast Anticancer Drug Screen. Data for the mlh1 rad18 strain (AID 175); details: S. cerevisiae mlh1 rad18 strain growth inhibition, active compounds read high
How it was run: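 Compound-treated yeast growth, normalised to vehicle controls. Strain bears defined DNA repair mutations.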

[15] = NCI Yeast Anticancer Drug Screen. Data for the rad18 strain (AID 177); details: S. cerevisiae rad18 mutant growth inhibition, active compounds read high
How it was run: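 Inhibition values reflect reduced yeast growth compared with vehicle-treated controls, using a strain engineered with a DNA damage repair defect.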

[16] = at 5.0 µM (retest, dose inferred, filed as 0.5)
[17] = at 50.0 µM (retest, dose inferred, filed as 5.0)

Measured: growth inhibition

S=C1SCN(C2CCCCC2)CN1C1CCCCC1
inactive: [1]; at 1.2 µM -21% | [1]; at 3.7 µM -25% | [1]; at 11.0 µM -14% | [1]; at 33.0 µM -1% | [1]; at 100.0 µM 55% | [2]; at 1.2 µM -21% | [2]; at 3.7 µM -29% | [2]; at 11.0 µM -29% | [2]; at 33.0 µM -21% | [2]; at 100.0 µM 40% | [3]; at 1.2 µM -51% | [3]; at 3.7 µM -36% | [3]; at 11.0 µM -3% | [3]; at 33.0 µM 44% | [4]; at 1.2 µM -72% | [4]; at 3.7 µM -45% | [4]; at 11.0 µM -2% | [4]; at 33.0 µM -23% | [4]; at 100.0 µM 64% | [5]; at 1.2 µM -4% | [5]; at 3.7 µM -8% | [5]; [16] 44% | [5]; at 11.0 µM -1% | [5]; at 33.0 µM 13% | [5]; at 50.0 µM 47.5% | [5]; at 100.0 µM 67% | [6]; at 1.2 µM -65% | [6]; at 3.7 µM -78% | [6]; [16] 56% | [6]; at 11.0 µM -64% | [6]; at 33.0 µM -28% | [6]; at 50.0 µM 63.5% | [6]; at 100.0 µM 58% | [7]; at 1.2 µM -31% | [7]; at 3.7 µM -25% | [7]; at 11.0 µM -24% | [7]; at 33.0 µM 2% | [7]; at 100.0 µM 45% | [8]; at 1.2 µM -21% | [8]; at 3.7 µM -19% | [8]; at 11.0 µM -16% | [8]; at 33.0 µM -1% | [8]; at 100.0 µM 19% | [9]; [16] 10% | [9]; at 50.0 µM 31.1% | [10]; at 1.2 µM -18% | [10]; at 3.7 µM -10% | [10]; [16] 20% | [10]; at 11.0 µM -23% | [10]; at 33.0 µM 22% | [11]; at 1.2 µM -37% | [11]; at 3.7 µM -35% | [11]; at 11.0 µM -39% | [11]; at 33.0 µM -22% | [11]; at 100.0 µM 39% | [12]; at 1.2 µM -44% | [12]; at 3.7 µM -43% | [12]; at 11.0 µM -31% | [12]; at 33.0 µM -5% | [13]; at 1.2 µM -36% | [13]; at 3.7 µM -22% | [13]; at 11.0 µM -17% | [13]; at 33.0 µM 24% | [14]; [16] 34% | [14]; at 50.0 µM 49.1% | [15]; at 1.2 µM -57% | [15]; at 3.7 µM -38% | [15]; at 11.0 µM -39% | [15]; at 33.0 µM -3% | [15]; at 100.0 µM 64%
active: [3]; at 100.0 µM 88% | [5]; [17] 99% | [6]; [17] 100% | [9]; [17] 81% | [10]; [17] 94% | [10]; at 50.0 µM 82.8% | [10]; at 100.0 µM 71% | [12]; at 100.0 µM 79% | [13]; at 100.0 µM 71% | [14]; [17] 99%
